# T1: DVL3 407-503 DEP (domain begin residue: 407, domain end residue: 503), Q92997
# T1 chain: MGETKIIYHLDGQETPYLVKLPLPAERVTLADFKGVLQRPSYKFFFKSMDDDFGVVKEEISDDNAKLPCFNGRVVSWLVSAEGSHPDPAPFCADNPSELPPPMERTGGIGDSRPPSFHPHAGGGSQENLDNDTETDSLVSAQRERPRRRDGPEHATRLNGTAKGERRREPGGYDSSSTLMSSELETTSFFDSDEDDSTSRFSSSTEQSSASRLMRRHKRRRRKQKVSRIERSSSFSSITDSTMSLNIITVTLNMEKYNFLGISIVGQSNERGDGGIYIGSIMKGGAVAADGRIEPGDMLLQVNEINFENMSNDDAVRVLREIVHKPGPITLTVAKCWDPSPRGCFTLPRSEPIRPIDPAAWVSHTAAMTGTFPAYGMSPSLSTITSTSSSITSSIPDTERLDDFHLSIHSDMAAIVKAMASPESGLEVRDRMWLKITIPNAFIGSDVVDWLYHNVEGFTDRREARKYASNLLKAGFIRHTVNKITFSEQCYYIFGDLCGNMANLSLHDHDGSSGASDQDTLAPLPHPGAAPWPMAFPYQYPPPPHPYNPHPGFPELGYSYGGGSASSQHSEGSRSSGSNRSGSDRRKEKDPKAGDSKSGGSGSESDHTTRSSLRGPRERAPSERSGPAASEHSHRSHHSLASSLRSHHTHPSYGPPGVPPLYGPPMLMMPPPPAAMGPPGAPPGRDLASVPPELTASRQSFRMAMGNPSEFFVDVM
# T2: DOK7 105-219 IRS (domain begin residue: 105, domain end residue: 219), Q18PE1
# T2 chain: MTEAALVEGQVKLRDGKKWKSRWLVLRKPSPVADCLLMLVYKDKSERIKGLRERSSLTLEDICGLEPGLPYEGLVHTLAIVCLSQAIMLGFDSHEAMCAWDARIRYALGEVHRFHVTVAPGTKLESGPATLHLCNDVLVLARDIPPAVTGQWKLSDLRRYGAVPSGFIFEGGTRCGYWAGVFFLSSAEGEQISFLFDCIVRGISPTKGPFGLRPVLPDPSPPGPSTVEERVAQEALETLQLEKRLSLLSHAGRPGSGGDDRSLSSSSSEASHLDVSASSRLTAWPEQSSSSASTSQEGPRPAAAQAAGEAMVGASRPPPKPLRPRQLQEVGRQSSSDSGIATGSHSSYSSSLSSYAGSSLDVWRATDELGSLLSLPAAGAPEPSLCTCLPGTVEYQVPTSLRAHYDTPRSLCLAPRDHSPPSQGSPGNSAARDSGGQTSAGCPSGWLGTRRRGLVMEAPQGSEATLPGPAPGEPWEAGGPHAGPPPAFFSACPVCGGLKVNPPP
# T3: DVL2 416-511 DEP (domain begin residue: 416, domain end residue: 511), O14641
# T3 chain: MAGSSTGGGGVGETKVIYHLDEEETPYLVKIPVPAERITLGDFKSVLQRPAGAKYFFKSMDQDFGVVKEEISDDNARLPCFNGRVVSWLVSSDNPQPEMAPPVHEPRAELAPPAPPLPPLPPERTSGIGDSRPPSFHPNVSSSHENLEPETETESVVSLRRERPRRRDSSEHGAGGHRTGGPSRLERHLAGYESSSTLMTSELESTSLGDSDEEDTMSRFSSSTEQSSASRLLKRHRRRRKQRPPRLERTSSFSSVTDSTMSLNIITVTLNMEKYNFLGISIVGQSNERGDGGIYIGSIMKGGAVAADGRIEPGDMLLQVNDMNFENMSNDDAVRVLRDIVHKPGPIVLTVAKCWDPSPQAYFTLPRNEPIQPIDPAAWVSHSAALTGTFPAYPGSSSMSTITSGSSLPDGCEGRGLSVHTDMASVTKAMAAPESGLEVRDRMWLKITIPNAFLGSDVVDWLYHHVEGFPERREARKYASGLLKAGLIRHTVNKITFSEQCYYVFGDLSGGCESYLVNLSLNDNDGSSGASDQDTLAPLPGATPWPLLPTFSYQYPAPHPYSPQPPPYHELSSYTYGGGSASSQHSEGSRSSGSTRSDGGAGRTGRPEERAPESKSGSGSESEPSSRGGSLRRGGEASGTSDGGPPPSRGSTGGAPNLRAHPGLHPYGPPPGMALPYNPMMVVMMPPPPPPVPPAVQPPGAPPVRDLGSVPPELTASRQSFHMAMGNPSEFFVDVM
# T4: DVL1 406-503 DEP (domain begin residue: 406, domain end residue: 503), O14640
# T4 chain: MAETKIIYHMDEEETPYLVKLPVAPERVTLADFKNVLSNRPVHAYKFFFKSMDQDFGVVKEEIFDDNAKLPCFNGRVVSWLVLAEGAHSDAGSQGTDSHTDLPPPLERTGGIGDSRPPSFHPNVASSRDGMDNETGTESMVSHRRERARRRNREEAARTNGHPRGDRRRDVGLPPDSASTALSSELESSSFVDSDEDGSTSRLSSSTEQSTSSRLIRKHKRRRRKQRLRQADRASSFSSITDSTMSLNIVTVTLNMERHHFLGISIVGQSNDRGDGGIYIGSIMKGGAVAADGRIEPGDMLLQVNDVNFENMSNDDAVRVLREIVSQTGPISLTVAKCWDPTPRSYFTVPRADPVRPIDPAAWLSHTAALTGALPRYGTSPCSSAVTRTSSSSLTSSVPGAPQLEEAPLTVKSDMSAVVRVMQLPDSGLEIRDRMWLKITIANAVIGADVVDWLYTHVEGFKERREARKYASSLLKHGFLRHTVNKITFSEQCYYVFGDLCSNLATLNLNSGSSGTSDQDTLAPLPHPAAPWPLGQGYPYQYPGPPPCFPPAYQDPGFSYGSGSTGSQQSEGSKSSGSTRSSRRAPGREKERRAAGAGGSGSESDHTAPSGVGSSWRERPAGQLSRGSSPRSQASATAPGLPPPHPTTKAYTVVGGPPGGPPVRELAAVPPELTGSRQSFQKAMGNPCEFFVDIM
# Tests used:
# Experiment in all cases: phage ELISA signal ratio (GST-PRM binding over GST background); higher = stronger binding of peptide-phage to the PRM
# [1] = target: DYNLL1 1-89 Dynein_light (domain begin residue: 1, domain end residue: 89), P63167
# Summary of the method: (§1)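 Five rounds of selection were carried out against human peptide recognition domains fused to the C-terminus of glutathione S-transferase (GST) and expressed in 96-well plates. The M13 phage library presented randomized hexadecapeptides, cysteine-free and glycine-flanked, on the gene-8 major coat protein. For each value, the phage ELISA signal on the GST-domain fusion was divided by the signal on GST alone.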
# [2] = target: T1, DVL3 407-503 DEP (domain begin residue: …
# Summary of the method: as §1
# [3] = target: T2, DOK7 105-219 IRS (domain begin residue: …
# Summary of the method: as §1
# [4] = target: T3, DVL2 416-511 DEP (domain begin residue: …
# Summary of the method: as §1
# [5] = target: T4, DVL1 406-503 DEP (domain begin residue: …
# Summary of the method: as §1
# Chain of DYNLL1 1-89 Dynein_light (domain begin residue: 1, domain end residue: 89), P63167 (P63167 whole entry, the tested form may be a part): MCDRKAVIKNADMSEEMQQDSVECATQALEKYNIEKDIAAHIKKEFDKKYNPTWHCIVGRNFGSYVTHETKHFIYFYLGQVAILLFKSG
binder,measurement,setting,value
SQTPDEWDWQPGAWIT,phage ELISA signal ratio,[1],19.7
LREMGTQTGEMITDYV,phage ELISA signal ratio,[1],25.8
TQTLAWDWYYEFPEMI,phage ELISA signal ratio,[1],24.5
PDLAAWRIWIMEEEQV,phage ELISA signal ratio,[2],22.4
SQTDPTYWFPWEDKWN,phage ELISA signal ratio,[1],28.8
LQTPDWMWAPNVLESM,phage ELISA signal ratio,[1],6.16
TQTGMWDETDSREHWD,phage ELISA signal ratio,[1],11.5
MSLGTQTDWQEPMWWL,phage ELISA signal ratio,[1],26.8
TQTEFPWEDARLPKQE,phage ELISA signal ratio,[1],28.7
VQTDWMDWWMPDPFNA,phage ELISA signal ratio,[1],23.6
TQTGESEMYFWNHMPK,phage ELISA signal ratio,[1],22.7
KDFGTQVDFDILHEEE,phage ELISA signal ratio,[1],27.5
TQTPVWGMDGWMWVTV,phage ELISA signal ratio,[1],19.5
FETTWVLENGWWLPQA,phage ELISA signal ratio,[3],9.36
VDMGTQTEASLLRYSV,phage ELISA signal ratio,[1],33.5
IYWDWEDGYIYEHQPE,phage ELISA signal ratio,[4],18.2
PLENPTYKDGLWWWSV,phage ELISA signal ratio,[4],24.4
EMWYWDAVQGVPYKQG,phage ELISA signal ratio,[4],23.9
LWFWDVETGNAYKTQE,phage ELISA signal ratio,[4],14.1
MDGWFWDHAPHFTMDF,phage ELISA signal ratio,[2],4.23
SQTEWDWLEREWKPSI,phage ELISA signal ratio,[1],19.4
WQMNHLEEWRAYAETL,phage ELISA signal ratio,[2],24.2
WTQTEDPWEYTWLDLV,phage ELISA signal ratio,[1],17.8
VQTDWYGVDGFWVPVL,phage ELISA signal ratio,[1],18.1
TQTEEYMQMLWPYQDV,phage ELISA signal ratio,[1],21.3
VQTDPWVGQLGDFMFV,phage ELISA signal ratio,[1],17.1
SQTEPMPLWSRDAEVT,phage ELISA signal ratio,[1],23.1
PETPYFSDGMWWWVKP,phage ELISA signal ratio,[4],28.8
TQTDMNFWHSPWVELV,phage ELISA signal ratio,[1],24.8
SPTEWVWNWGENAQML,phage ELISA signal ratio,[1],24.1
TQTPYDWLYPAATYLT,phage ELISA signal ratio,[1],28
VFWENQHWMQDLNPEW,phage ELISA signal ratio,[4],26.1
WEWQFWQDYMAQFPSE,phage ELISA signal ratio,[5],3.48
TQTEWLWNWGESAHML,phage ELISA signal ratio,[1],29.8
TQTEYWVIDMPDWMTI,phage ELISA signal ratio,[1],21.2
AYYWSITLGDIVYMVD,phage ELISA signal ratio,[4],16.1
MATQTDWNWGFLQEME,phage ELISA signal ratio,[1],29.1
YWFWNPEIMDAQYMPV,phage ELISA signal ratio,[4],7.02
VHWTLQSVTDWKWVPQ,phage ELISA signal ratio,[5],31.9
QAVPMWQDEHGYWWWN,phage ELISA signal ratio,[4],33.3
GTQTDDTMVYFPREQR,phage ELISA signal ratio,[1],22.8
TQTEDWPQRESQPNWM,phage ELISA signal ratio,[1],25.2
ISVGTQTDWTEPPQMG,phage ELISA signal ratio,[1],29.1
VTVGTQWDGFHVDAPI,phage ELISA signal ratio,[1],19.6
TQTEFYASDWWMMENV,phage ELISA signal ratio,[1],15.6
SQTDWYDELFSQLVVT,phage ELISA signal ratio,[1],27.9
MWYWDPGENTAIWVEQ,phage ELISA signal ratio,[4],22.1
YQPDMRMQDGKWYWII,phage ELISA signal ratio,[4],20.4
PKYQFSLSAESLQWLM,phage ELISA signal ratio,[2],18.1
EMWTQTTSYDFLQMQG,phage ELISA signal ratio,[1],20.7
KWMIDLTDWEAYWVPS,phage ELISA signal ratio,[4],26.7
TQTDLMGDHWPQHKMT,phage ELISA signal ratio,[1],24.5
TQTEPAWGETGEMTAI,phage ELISA signal ratio,[1],26
TQTDAWEMTMLAQQAV,phage ELISA signal ratio,[1],25.2
TQTDESMWLWHWPEDH,phage ELISA signal ratio,[1],29.4
TQTSWWWSETPMFPFM,phage ELISA signal ratio,[1],3.08
MWFWNLDEAMPIWTAM,phage ELISA signal ratio,[4],13.3
